The supplement of paper PMC6555819

What follows are sequences tested on LXRb:RXRa (NR concentration 270 nM, RXRa partner concentration 90 nM) (assay: PBM binding z-score (relative to random genomic background probes); higher = stronger binding; sequences stand for … in GC…GCGATTGACAGCGTAGAATGAAGG).
Method: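 Protein-binding microarray (Agilent 4x180K custom design, double-stranded 60-nt probes: 5' GC cap, 34-nt variable region, 24-nt constant primer region; full probe sequence given). Purified or IVT nuclear receptor:RXRα heterodimers (3:1 NR:RXRα, mostly 270:90 nM) or homodimers were incubated for 1 h in PBS with 2% milk and no ligand, then detected with Alexa488 antibodies. Fluorescence from o1-orientation probes (~5 replicates averaged) was converted to z-scores against 500 random hg19 background probes. Variable regions are seed direct-repeat (DR0–DR5) sites, all their single-nucleotide variants and half-site ablations.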
In the case of AGAATGAGATTACCAAAGATCAGGGAAACGCTTG, the PBM binding z-score is reported as -0.266. TGAATGAGGTTAAATATCAGGGAACGTGGCGTCG gave a PBM binding z-score of 1.79. With GGAACGAGGTCATTCGAGTTGATAGCATGGCGAT the PBM binding z-score was 4.8. AACGAAAGGTCGAAGGTGAGTATACCCACCCGAA showed a PBM binding z-score of 3.06. Sequence TCTTGTAGATCAACAGGAGGTTAATAAAGATCGA has a PBM binding z-score of 1.49. In the case of TTACCAAGGTGAAAGGTCGTTGCTGCACGCCTTG, the PBM binding z-score is reported as 2.89. Sequence GCTGCTAGGTCAACTGATGGTCATCTAAAGCTCG has a PBM binding z-score of 2.18. Sequence TAGCCTAAGTCATGCGGGCCAGTATAGTGTCGGC has a PBM binding z-score of -0.501. Work on ATATGTAGTTTATCGGGTCATTCAGTTTGCGCAT yielded a PBM binding z-score of 2.94. CCTACTGGTCCAAGGTCATTGATCAGTCAAAGCA gave a PBM binding z-score of 3.52. For CGTCCAAGGTCATAGAGGTCAGTGAATGCCGAGT, the PBM binding z-score was 5.69. CCTAGCAGGCCAATCTAGGTCACTCAAGGCTTGA was tested, and the PBM binding z-score was 1.24. Sequence CCTACTGGGCCATTCAGAGGTCAATGATCATATG has a PBM binding z-score of 3.64. ACTTACGGGTCTACGAGGTTATAGCACGCGTATA showed a PBM binding z-score of 0.819. CCGAGAAGGTTACGAGGGGGCATTCAGTGCGAAT showed a PBM binding z-score of 7.2. In the case of TCTAGTCGGTCAAAGGTCACACACTCGAAATGCG, the PBM binding z-score is reported as 5.97. AGAATGAGGTCATACGTAGATCAGGGAAGAAAGT showed a PBM binding z-score of 5. With CGAACTAGGTCAAGGGACAGTGAAAGGCGACGTA the PBM binding z-score was 1.33. TCTGCTAGGTCAACGTTGGTCAGCTAATCTGCTA was tested, and the PBM binding z-score was 1.61. With CGAACAAGGTCATTGACAGGACAGTGAATAGTAA the PBM binding z-score was 4.62. TAGCCTAGGTCATTCAGGGGCCAGCATAGAAAGC was tested, and the PBM binding z-score was 3.03. Work on CCTAGTTGTTCAGGAGGTCACACACCGGATATGA yielded a PBM binding z-score of 3.76. For AATACAGGGTCATCGTACGCCAGAGTACGCACAG, the PBM binding z-score was 4.92. TCTTGTAGATCAATAGAAGTTAAGAAAGTGCGCT gave a PBM binding z-score of 0.436. Work on ATCGAAAGGTCCAAGGTGAGTATACCCACCCGAA yielded a PBM binding z-score of 0.126. ATCGAAAGGTCGACGAGGTGAGTAAACACCGTTT was tested, and the PBM binding z-score was 2.87. CCTACTGGGCCGTTCAGAGGTCATTGATCATATG was tested, and the PBM binding z-score was 3.55. In the case of AGAATGAGGTTAAGTTCAGGGAAACAGAATACAT, the PBM binding z-score is reported as 2.78. Sequence CGAACTAGGTCGAGGACAGTGAATCTCCGCACGC has a PBM binding z-score of -0.262. Sequence AGAATGAGGTCACCAAAGATCAGGGAAACGCTTG has a PBM binding z-score of 5.13. With TCGCCTAGGTCATGGGCCAGTATACCACGCGAAC the PBM binding z-score was 2.29. CCTCGGAGGACAACAGGAGGTCATAGCTGCCAGA gave a PBM binding z-score of 3.15. With CGTCCGAGGTCATAGGAGGTCAGTGAAGACAGAT the PBM binding z-score was 6.8. ATCTCTAGGTTAAGATAGTTCAGTGAATGCAAAT was tested, and the PBM binding z-score was 3.33. For CGAACGAGGTCATCCAGGACAGTGAATACATTGA, the PBM binding z-score was 5.42. TCTAGTTGGTCACGGAGGTCCCACACGACGGGTA showed a PBM binding z-score of 0.167. Work on ATCGAAAGGTCTAAGGTGAGTATACCCACCCGAA yielded a PBM binding z-score of 0.196. In the case of ATCGAAAGGTCGAAGGTGCGTATACCCACCCGAA, the PBM binding z-score is reported as 2.33. With CGAACTAGGTCATTGACAGGACAATGAATAGTAA the PBM binding z-score was 2.47. For AGAACGAGGTCACGCTGAGTTGATAGCAGAGTAG, the PBM binding z-score was 5.24.
